Bioassay records: PubChem BioAssay, National Center for Advancing Translational Sciences (NCATS)
In the library only some 1.2% were active in any assay of this set; here they are far more common.
Luc counter = Counterscreen for Luciferase (Kinase-Glo TM) Inhibition | AID 1379, 2008 | 0.28% of 200,000 active | Kinase-Glo luciferase, ATP luminescence, 8 min | Potency, µM (highest dose often 38.3 µM), for the others: at the highest dose activity change, negative = inhibition, hits mostly inhibitors; active = well fitted inhibition curve with a large enough effect; note: potency is the fitted concentration of half-maximal effect; nearly all actives have a fitted effect of over 60% in size
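Compound is pinned into ATP-containing buffer (10 uM ATP, imidazole pH 7.2, 7 mM MgCl2). Kinase-Glo luciferase reagent is then added. Light output is recorded following an 8-min room-temperature incubation.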
KCNH2 3.1 block = qHTS for Inhibitors of KCHN2 3.1: Mutant qHTS. Potassium voltage-gated channel subfamily H member 2, brain isoform KCNH2 3.1 (human). U2OS KCNH2 3.1, thallium flux FluxOr; hits give low values. activity change, % (tested at about 1.8 µM). 0.95% of 340,000 active. AID 720553, 2013;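 active = maximum activity change below -70%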;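 note: thallium influx rate constant from kinetic fluorescence after stimulation buffer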
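Steps: virus added to U2OS suspension (4 h, RT, dark); medium with 10% FBS added, cells plated, 37 C overnight; FluxOr/Red40 loading buffer 45 min RT; stimulation buffer, 2 min kinetic read; rate constant normalized.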
hERG WT inh = qHTS for Inhibitors of KCHN2 3.1: Wildtype qHTS | 0.37% of 340,000 active | activity change, % at 1.84 µM | Voltage-gated inwardly rectifying potassium channel KCNH2 (Homo sapiens), Q12809 | U2OS, BacMam KCNH2, thallium flux FluxOr; hits give low values;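 active = maximum activity change below -70%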
Target sequence (Q12809 whole entry, looked up): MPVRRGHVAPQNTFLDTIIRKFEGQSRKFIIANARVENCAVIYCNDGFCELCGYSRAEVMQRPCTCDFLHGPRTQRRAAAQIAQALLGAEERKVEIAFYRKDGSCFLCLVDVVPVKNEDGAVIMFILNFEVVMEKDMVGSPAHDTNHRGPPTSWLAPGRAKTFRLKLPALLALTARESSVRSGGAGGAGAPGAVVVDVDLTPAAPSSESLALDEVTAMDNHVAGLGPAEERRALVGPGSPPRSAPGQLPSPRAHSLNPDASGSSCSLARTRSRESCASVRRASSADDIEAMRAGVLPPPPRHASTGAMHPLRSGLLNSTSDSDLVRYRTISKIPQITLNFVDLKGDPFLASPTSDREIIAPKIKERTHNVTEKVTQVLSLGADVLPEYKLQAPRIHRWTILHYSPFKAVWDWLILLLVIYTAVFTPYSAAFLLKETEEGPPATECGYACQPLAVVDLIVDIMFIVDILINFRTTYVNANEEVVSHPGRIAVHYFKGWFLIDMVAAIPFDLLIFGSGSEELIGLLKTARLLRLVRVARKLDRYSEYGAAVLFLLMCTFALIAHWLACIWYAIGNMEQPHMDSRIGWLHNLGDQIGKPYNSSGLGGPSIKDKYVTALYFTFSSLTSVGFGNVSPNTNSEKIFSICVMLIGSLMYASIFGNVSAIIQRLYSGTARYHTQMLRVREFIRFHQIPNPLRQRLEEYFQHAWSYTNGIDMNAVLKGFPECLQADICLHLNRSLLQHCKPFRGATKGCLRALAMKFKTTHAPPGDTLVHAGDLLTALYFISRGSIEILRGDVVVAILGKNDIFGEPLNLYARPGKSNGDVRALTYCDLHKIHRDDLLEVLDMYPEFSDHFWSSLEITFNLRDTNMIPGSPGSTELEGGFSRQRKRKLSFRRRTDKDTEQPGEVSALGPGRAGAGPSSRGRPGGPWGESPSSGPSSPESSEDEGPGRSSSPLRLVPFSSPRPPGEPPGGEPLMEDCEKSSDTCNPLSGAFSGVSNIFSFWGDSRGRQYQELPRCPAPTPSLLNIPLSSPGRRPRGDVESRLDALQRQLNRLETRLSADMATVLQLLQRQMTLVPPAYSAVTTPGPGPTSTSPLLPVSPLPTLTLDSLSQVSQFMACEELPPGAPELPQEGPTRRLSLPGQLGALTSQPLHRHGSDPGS
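U2OS cells were transduced with wild-type KCNH2 virus (2.03 x 10^8 / mL) for 4 h at room temperature, then cultured overnight at 37 C. Thallium flux was read with FluxOr dye. Rate constants were normalized to DMSO controls.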
* hit, by the source's call; [ ] = another dose, or the depositor's remark. % is set by controls: 0 for no effect and ±100 for the full control effect.

How did Nc1nc(CN2CCC(Cc3ccccc3)CC2)nc(Nc2ccccc2)n1 do in these assays?
Luc counter: -2%; KCNH2 3.1 block: -87*; hERG WT inh: -90*

What do the screens show for `Cc1cc(C)c2sc(N(CCCN(C)C)C(=O)c3ccc(Br)s3)nc2c1`?
Luc counter: 3%; KCNH2 3.1 block: -82*; hERG WT inh: -23

How did CCOC(=O)c1sc2nc(CSc3ccccc3)nc(N3CCC(C(N)=O)CC3)c2c1C do in these assays?
Luc counter: 1%; KCNH2 3.1 block: -191*; hERG WT inh: -225*

What do the screens show for `COC(=O)c1cc(Cl)c(NC(=O)/C=C/c2ccc(OC)c(OC)c2)cc1OC`?
Luc counter: 1%; KCNH2 3.1 block: 3; hERG WT inh: -3

What do the screens show for `Cc1ccc(C)c(OCC(=O)NCC(C)(C)N2CCOCC2)c1`?
KCNH2 3.1 block: -13; hERG WT inh: 10

How did COc1ccc(NC(=O)C2CCN(C(=O)[C@@H]3Cc4ccccc4CN3)CC2)cc1 do in these assays?
KCNH2 3.1 block: -114*; hERG WT inh: 16

How did CCC(C)(C)NC(=O)Nc1cc(Cl)ccc1OC do in these assays?
Luc counter: -2%; KCNH2 3.1 block: -81*; hERG WT inh: 1

Results for CCOC(=O)C1(CCc2ccccc2)CCN(Cc2ccn[nH]2)CC1 ?
Luc counter: -3%; KCNH2 3.1 block: inconclusive; hERG WT inh: 9

Results for O=C(NCCc1ccccc1)c1ccc(-c2ccccc2C(F)(F)F)o1 ?
Luc counter: -1%; KCNH2 3.1 block: -214*; hERG WT inh: 1

How did O=C(NCc1ccc(C(F)(F)F)cc1)C12CN(Cc3ccccc3)CC1C(c1cccc([N+](=O)[O-])c1)=NO2 (configuration not stated) do in these assays?
Luc counter: 7%; KCNH2 3.1 block: -27; hERG WT inh: -15

Results for CCN(C[C@H]1N[C@@](C)(C(=O)OC)[C@H]2C(=O)N(C)C(=O)[C@@H]12)S(=O)(=O)c1ccc(OC)cc1 ?
KCNH2 3.1 block: 3; hERG WT inh: 8

What do the screens show for `O=C(Nc1cccc(-c2cccc(F)c2)c1)C1CCN(CC2CCOC2)CC1` (configuration not stated)?
KCNH2 3.1 block: -79*; hERG WT inh: -44

What do the screens show for `COC(=O)c1cc(S(=O)(=O)NCC2CCN(Cc3ccc(Cl)cc3)CC2)c[nH]1`?
KCNH2 3.1 block: inconclusive; hERG WT inh: -34

Results for CCCCC1=CC2=C(c3ccco3)C(=O)C(C)(OC(=O)c3cccs3)C(=O)C2=CO1 (configuration not stated) ?
Luc counter: -1%

How did O=C(NCCCN1CCc2ccccc2C1)Nc1ccc(Cl)cc1 do in these assays?
Luc counter: 3%; KCNH2 3.1 block: -87*; hERG WT inh: -6

What do the screens show for `CC1CCCN(CC(O)COc2ccc(-c3ccccc3)cc2)C1` (configuration not stated)?
KCNH2 3.1 block: -18; hERG WT inh: inconclusive

Results for FC(F)(F)c1nc(NCc2ccccc2)c2nnn(Cc3ccccc3)c2n1 ?
KCNH2 3.1 block: -25; hERG WT inh: 26

What do the screens show for `O=C(O)c1ccc([N+](=O)[O-])c(P(=O)(O)O)c1`?
Luc counter: -1%[7.66 µM]

How did CC(C)c1ccc(COc2ccc(C(=O)N3CCOCC3)cc2)cc1 do in these assays?
Luc counter: -4%; KCNH2 3.1 block: 1; hERG WT inh: -6

Results for CN(CC(=O)NC1CCCc2ccccc21)C1CCCCC1 (configuration not stated) ?
Luc counter: 2%; KCNH2 3.1 block: -1; hERG WT inh: 0

How did CCCCn1nnnc1SCC(=O)NC1CCCCC1 do in these assays?
KCNH2 3.1 block: -8; hERG WT inh: -123*

What do the screens show for `Cc1ccc(NC(=O)CCC(C(=O)O)N2C(=O)c3ccccc3C2=O)cc1` (configuration not stated)?
Luc counter: 21%; KCNH2 3.1 block: -141*; hERG WT inh: -187*

How did Fc1ccc(-c2nnc(NC3=NCCCCC3)o2)cc1 do in these assays?
Luc counter: 11µM*; KCNH2 3.1 block: -26; hERG WT inh: -1

What do the screens show for `Cc1cccc(NC(=O)C2CCN(S(=O)(=O)c3cccc4nonc34)CC2)c1`?
KCNH2 3.1 block: -4; hERG WT inh: 2

Results for CN(CCC(=O)Nc1ccc(Cl)cc1)Cc1ccccc1 ?
KCNH2 3.1 block: -76*; hERG WT inh: 28

Results for CC[C@H](C)[C@@H](NC(=O)O[C@H]1C(=O)c2ccc(OC)cc2O[C@@H]1c1ccc2c(c1)OCO2)C(=O)OC ?
Luc counter: 0%

Results for O=c1[nH]nc(-c2ccc(F)cc2)cc1Cc1ccccn1 ?
KCNH2 3.1 block: 13; hERG WT inh: -1

How did C=C(C)c1cccc(C(C)(C)NC(=O)N2CCCC2)c1 do in these assays?
Luc counter: -1%; KCNH2 3.1 block: 17; hERG WT inh: 11

What do the screens show for `Cc1cc(NC(=O)c2ccccc2)ncc1NC(=O)c1cccs1`?
Luc counter: 11µM*; KCNH2 3.1 block: -2; hERG WT inh: 0

Results for CS(=O)(=O)N(Cc1nc(-c2ccc(F)cc2)no1)c1ccccc1Cl ?
KCNH2 3.1 block: 0; hERG WT inh: -2

What do the screens show for `NNC(=O)Cc1cccnc1`?
Luc counter: -8%[7.66 µM]

What do the screens show for `S=C(NCCc1ccccc1)N1CCCC1`?
KCNH2 3.1 block: 1; hERG WT inh: 1

How did Cc1nc(SCC(=O)OCc2ccccc2)c(C#N)c(-c2ccccc2)c1C(=O)Nc1ccccc1 do in these assays?
Luc counter: 2%; KCNH2 3.1 block: -2; hERG WT inh: -2

How did Cc1ccc(C)c(N2CCN(S(=O)(=O)c3ccc4c(c3)NC(=O)CS4)CC2)c1 do in these assays?
KCNH2 3.1 block: -22; hERG WT inh: -2

How did Clc1ccc(CSc2nc3ccncc3[nH]2)cc1 do in these assays?
Luc counter: inconclusive; KCNH2 3.1 block: 9; hERG WT inh: 5

How did CN(C)CCn1c(N)nc2ccccc21 do in these assays?
KCNH2 3.1 block: 12; hERG WT inh: 3

What do the screens show for `O=C1C=C(c2ccc(F)c(Cl)c2)C[C@@H](c2ccc(F)cc2)C1`?
KCNH2 3.1 block: -12; hERG WT inh: 1

Results for CC(=O)N1CCC2(CC1)CCN(C(c1ccccc1)c1ccccc1)CC2 ?
Luc counter: -3%
